Activity calls are given as the source filed them. Rule for the calls: active = hit-call score of the fitted dose curve at least 0.9, where 1 is the maximum; inactive = score below 0.9.

These results are taken from PubChem BioAssay (EPA / NIEHS).

Read-out in assay [1]: Interleukin-1 alpha (IL1a), IL1A (gene 3552)
Briefly: BSK_KF3CT_IL1a: BioMAP Diversity Plus: KF3CT Assay for Interleukin-1 alpha (IL1a) Biomarker Activity (AID 2283070). The note with it: primary human keratinocytes with fibroblasts; actives raise or lower the signal. The method, boiled down: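 Readout is IL-1a level by ELISA, compared bidirectionally with DMSO as baseline. Cells: human keratinocytes co-cultured with foreskin fibroblasts, harvested 24 h post-dose.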

Read-out in assay [2]: TIMP metallopeptidase inhibitor 2 (TIMP2), TIMP2 (gene 7077)
Briefly: BSK_KF3CT_TIMP2: BioMAP Diversity Plus: KF3CT Assay for TIMP metallopeptidase inhibitor 2 (TIMP2) Biomarker Activity (AID 2283071). The note with it: primary human keratinocytes with fibroblasts; actives raise or lower the signal. The method in brief: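 ELISA readout of TIMP-2 in keratinocyte plus foreskin fibroblast co-cultures (human skin primary cells), 24 h post-dose. Gain or loss of signal fitted relative to DMSO.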

Read-out in assay [3]: Transforming growth factor beta 1 (TGFb1), TGFB1 (gene 7040)
Put plainly: BSK_KF3CT_TGFb1: BioMAP Diversity Plus: KF3CT Assay for Transforming growth factor beta 1 (TGFb1) Biomarker Activity (AID 2283072). The note with it: primary human keratinocytes with fibroblasts; actives raise or lower the signal. The method, boiled down:
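Read-out: ELISA for TGF-b1 in keratinocyte/foreskin fibroblast human skin co-culture, 24 h after dosing; bidirectional curve fit vs DMSO baseline; gain or loss of signal scored.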

Read-out in assay [4]: C-C motif chemokine 2 (Homo sapiens) (UniProt P13500)
Put plainly: BSK_KF3CT_MCP1: BioMAP Diversity Plus: KF3CT Assay for Monocyte Chemoattractant Protein 1 (MCP1/CCL2) Biomarker Activity (AID 2283073). The note with it: primary human keratinocytes with fibroblasts; actives raise or lower the signal. The method in brief:
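KF3CT skin co-culture (keratinocytes/foreskin fibroblasts), 24 h post-dose; MCP-1 by ELISA; gain/loss of signal fit bidirectionally vs DMSO baseline.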

Read-out in assay [5]: Matrix Metallopeptidase 9 (MMP9), MMP9 (gene 4318)
Briefly: BSK_KF3CT_MMP9: BioMAP Diversity Plus: KF3CT Assay for Matrix Metallopeptidase 9 (MMP9) Biomarker Activity (AID 2283074).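 For AC50: MMP9 protein level quantified by ELISA in the co-culture.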 The following applies: primary human keratinocytes with fibroblasts; actives raise or lower the signal. The method in brief: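 Values come from bidirectional fitting relative to DMSO of MMP-9 levels, which were measured by ELISA. Measurements were taken 24 h after chemical dosing of a keratinocyte and foreskin fibroblast co-culture.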

Read-out in assay [6]: urokinase plasminogen activator (uPA), PLAU (gene 5328)
Put plainly: BSK_KF3CT_uPA: BioMAP Diversity Plus: KF3CT Assay for urokinase plasminogen activator (uPA) Biomarker Activity (AID 2283075). The note with it: primary human keratinocytes with fibroblasts; actives raise or lower the signal. The method, boiled down:
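Values derive from bidirectional fitting against DMSO controls. Keratinocyte/foreskin fibroblast co-cultures received chemical; 24 h later uPA was detected by ELISA, with SRB total-protein staining in parallel wells for overt cytotoxicity.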

Read-out in assay [7]: CD40, CD40 (gene 958)
Put plainly: BSK_LPS_CD40: BioMAP Diversity Plus: LPS Assay for CD40 Biomarker Activity (AID 2283076). The note with it: primary human HUVEC with PBMC; actives raise or lower the signal. The method in brief:
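ELISA readout of CD40 in HUVEC/PBMC co-culture (BSK_LPS system), 24 h post-dosing; bidirectional curve fit, DMSO baseline; parallel SRB total-protein staining for cytotoxicity.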

Read-out in assay [8]: E-selectin (Homo sapiens) (UniProt P16581)
Briefly: BSK_LPS_Eselectin: BioMAP Diversity Plus: LPS Assay for Eselectin Biomarker Activity (AID 2283077). The note with it: primary human HUVEC with PBMC; actives raise or lower the signal. The method, boiled down:
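ELISA readout of E-selectin, 24 h post-dose, HUVEC + PBMC co-culture (LPS system). Gain or loss of signal vs DMSO baseline, bidirectional fit.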

Read-out in assay [9]: Interleukin-8 (IL8), CXCL8 (gene 3576)
Briefly: BSK_LPS_IL8: BioMAP Diversity Plus: LPS Assay for Interleukin-8 (IL8) Biomarker Activity (AID 2283078). The note with it: primary human HUVEC with PBMC; actives raise or lower the signal. The method in brief:
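HUVEC + PBMC co-culture, LPS-activated; test chemicals dosed, IL-8 read by ELISA at 24 h. Bidirectional curve fit vs DMSO baseline (gain or loss of signal).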

The nature of assay [10]: BSK_LPS_SRB: Viability Assessment in the BioMAP Diversity Plus: LPS Assay (AID 2283079).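 Note: total protein by sulforhodamine B absorbance as a cytotoxicity measure; measured one day after compound addition; fitted in both directions against DMSO so loss or gain of signal counts.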 The note with it: primary human HUVEC with PBMC. The method in brief:
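HUVEC + PBMC co-culture, LPS-stimulated; compound 24 h. 10% TCA fix, 0.1% SRB stain, A560. Bidirectional fit vs DMSO.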

Read-out in assay [11]: Interleukin-1 alpha (IL1a), IL1A (gene 3552)
Briefly: BSK_LPS_IL1a: BioMAP Diversity Plus: LPS Assay for Interleukin-1 alpha (IL1a) Biomarker Activity (AID 2283080). The note with it: primary human HUVEC with PBMC; actives raise or lower the signal. The method, boiled down:
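HUVEC/PBMC co-culture, LPS system; 24 h after dosing; IL-1a by ELISA; gain or loss of signal fitted bidirectionally vs DMSO baseline.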

Read-out in assay [12]: Monocyte Chemoattractant Protein-1 (MCP1), CCL2 (gene 6347)
Briefly: BSK_LPS_MCP1: BioMAP Diversity Plus: LPS Assay for Monocyte Chemoattractant Protein-1 (MCP1) Biomarker Activity (AID 2283081).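 For AC50: secreted MCP-1 protein quantified by ELISA in culture supernatant.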 The following applies: primary human HUVEC with PBMC; actives raise or lower the signal. The method, boiled down: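 ELISA read-out of MCP-1 after 24 h chemical dosing of a human umbilical vein endothelial cell/peripheral blood mononuclear cell co-culture stimulated with LPS. Gain or loss of signal fitted relative to DMSO controls.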

A short description of assay [13]: BSK_LPS_PGE2: BioMAP Diversity Plus: LPS Assay for Prostaglandin E2 (PGE2) Biomarker Activity (AID 2283082).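 For AC50: secreted prostaglandin E2 measured by ELISA in LPS-stimulated co-culture.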 The note with it: primary human HUVEC with PBMC; actives raise or lower the signal. The method in brief: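 ELISA read-out of PGE2 from human umbilical vein endothelial cells co-cultured with peripheral blood mononuclear cells under LPS, 24 h post-dose. Gain or loss of signal scored relative to DMSO baseline.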

Read-out in assay [14]: Macrophage colony-stimulating factor (MCSF), CSF1 (gene 1435)
Put plainly: BSK_LPS_MCSF: BioMAP Diversity Plus: LPS Assay for Macrophage colony-stimulating factor (MCSF) Biomarker Activity (AID 2283083). The following applies: primary human HUVEC with PBMC; actives raise or lower the signal. The method in brief:
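HUVEC + PBMC co-culture (human primary), 24 h post-dose; M-CSF by ELISA; gain/loss of signal fitted bidirectionally vs DMSO baseline.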

Read-out in assay [15]: Tissue Factor, F3 (gene 2152)
Put plainly: BSK_LPS_TissueFactor: BioMAP Diversity Plus: LPS Assay for Tissue Factor Biomarker Activity (AID 2283084). The following applies: primary human HUVEC with PBMC; actives raise or lower the signal. The method, boiled down:
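HUVEC/PBMC co-culture, LPS-activated; CD142 ELISA read 24 h post-dose; bidirectional curve fit vs DMSO negative control.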

Read-out in assay [16]: Tumor necrosis factor (Homo sapiens) (UniProt P01375)
Briefly: BSK_LPS_TNFa: BioMAP Diversity Plus: LPS Assay for Tumour Necrosis Factor alpha (TNFa) Biomarker Activity (AID 2283085).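 For AC50: TNFa protein level quantified by ELISA in the co-culture.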 The note with it: primary human HUVEC with PBMC; actives raise or lower the signal. The method in brief: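 HUVEC/PBMC co-culture, LPS-stimulated; 24 h post-dose; TNFa by ELISA; gain or loss of signal fitted bidirectionally vs DMSO baseline.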

Read-out in assay [17]: Vascular cell adhesion molecule 1 (VCAM1), VCAM1 (gene 7412)
Put plainly: BSK_LPS_VCAM1: BioMAP Diversity Plus: LPS Assay for Vascular cell adhesion molecule 1 (VCAM1) Biomarker Activity (AID 2283086). The following applies: primary human HUVEC with PBMC; actives raise or lower the signal. The method in brief: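 ELISA read-out of VCAM-1 at 24 h post-dosing in an LPS-driven HUVEC/PBMC primary human co-culture; gain or loss of signal fitted bidirectionally against DMSO baseline. Cytotoxicity tracked in parallel cultures by SRB total-protein staining.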

Read-out in assay [18]: CD38, CD38 (gene 952)
Briefly: BSK_SAg_CD38: BioMAP Diversity Plus: SAg Assay for CD38 Biomarker Activity (AID 2283087). The following applies: primary human HUVEC with PBMC; actives raise or lower the signal. The method in brief: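 Measures CD38 on a human endothelial/PBMC co-culture driven by SEB and TSST-1, 24 h after compound exposure, using ELISA with fluorescence detection; DMSO defines baseline for bidirectional curve fitting.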

Read-out in assay [19]: CD40, CD40 (gene 958)
Put plainly: BSK_SAg_CD40: BioMAP Diversity Plus: SAg Assay for CD40 Biomarker Activity (AID 2283088). The note with it: primary human HUVEC with PBMC; actives raise or lower the signal. The method, boiled down: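 HUVEC/PBMC co-culture, 24 h post-dose; CD40 by ELISA, fluorescence intensity; bidirectional fit vs DMSO negative control.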

Read-out in assay [20]: CD69, CD69 (gene 969)
Briefly: BSK_SAg_CD69: BioMAP Diversity Plus: SAg Assay for CD69 Biomarker Activity (AID 2283089).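 For AC50: cell surface CD69 protein quantified by ELISA with fluorescence detection.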 The following applies: primary human HUVEC with PBMC; actives raise or lower the signal. The method, boiled down:
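HUVEC co-cultured with PBMC were dosed with chemical, and CD69 was measured by ELISA with fluorescence read-out 24 h later. Bidirectional curve fitting used DMSO as negative control and activity baseline.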

Chain of Tumor necrosis factor (Homo sapiens) (P01375 whole entry, looked up): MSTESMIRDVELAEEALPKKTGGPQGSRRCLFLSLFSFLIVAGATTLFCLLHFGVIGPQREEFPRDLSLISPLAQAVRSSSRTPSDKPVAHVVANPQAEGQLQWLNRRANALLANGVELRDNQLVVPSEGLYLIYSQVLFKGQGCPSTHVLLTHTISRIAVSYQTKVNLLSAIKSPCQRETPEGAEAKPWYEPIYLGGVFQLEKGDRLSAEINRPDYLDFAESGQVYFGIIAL
Chain of E-selectin (Homo sapiens) (P16581 whole entry, looked up): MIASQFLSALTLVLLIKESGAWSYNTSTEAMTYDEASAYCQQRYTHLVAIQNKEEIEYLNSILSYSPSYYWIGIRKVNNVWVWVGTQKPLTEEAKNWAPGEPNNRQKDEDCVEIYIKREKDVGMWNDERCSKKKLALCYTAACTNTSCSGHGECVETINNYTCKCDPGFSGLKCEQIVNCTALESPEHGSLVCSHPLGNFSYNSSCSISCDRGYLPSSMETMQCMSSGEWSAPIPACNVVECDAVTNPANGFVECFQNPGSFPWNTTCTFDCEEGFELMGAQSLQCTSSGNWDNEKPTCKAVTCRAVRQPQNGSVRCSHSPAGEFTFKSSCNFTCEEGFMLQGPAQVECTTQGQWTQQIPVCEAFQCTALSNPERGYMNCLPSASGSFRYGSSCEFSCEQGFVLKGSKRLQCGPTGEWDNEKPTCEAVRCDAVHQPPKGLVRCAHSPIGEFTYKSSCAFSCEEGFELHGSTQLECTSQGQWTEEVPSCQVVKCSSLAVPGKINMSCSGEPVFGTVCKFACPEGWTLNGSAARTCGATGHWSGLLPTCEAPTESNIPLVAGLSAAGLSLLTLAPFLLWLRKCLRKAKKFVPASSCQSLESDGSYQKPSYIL

As for `CON=C(C(=O)OC)c1ccccc1CON=C(C)c1cccc(C(F)(F)F)c1`, the result in assay [1], in assay [2], in assay [3], in [6], in assay [11] and in assay [15] was inactive. Also, the result in assay [17] was inactive. For the same molecule, the AC50 in assay [4] is 6.61 µM (active); in assay [5] it was 3.97 µM (active); in assay [7], 13.5 µM (active); in assay [8], 0.25 µM (active); in assay [9], 3.35 µM (active); in assay [10], 6.96 µM (active). Further, the AC50 is 2.93 µM (active) in [12]; 1.14 µM (active) in [13]; 5.49 µM (active) in assay [14]; 5.02 µM (active) in [16]; 5.63 µM (active) in assay [18].
As to `COP(=O)(OC)SCn1c(=O)oc2cc(Cl)cnc21`, the result in assay [1], in assay [2], in assay [3], in assay [11], in [12] and in assay [15] was inactive. Besides, the AC50 in [4] is 31.3 µM (active); in assay [5], 25.8 µM (active); in [6], 20 µM (active); in assay [7], 19.8 µM (active); in assay [8], 19.1 µM (active); in assay [9], 20 µM (active). In addition, the AC50 in assay [10] was 20 µM (active); in assay [13], 2.01 µM (active); in assay [14] it was 18.3 µM (active); in [16], 0.148 µM (active); in assay [17], 4.34 µM (active); in assay [18], 21.4 µM (active). In addition, the AC50 in [19] and in assay [20] was 20 µM (active) in each case.
For the molecule `CN(C)NC(=O)CCC(=O)O`, the result in [1], in assay [2], in [3], in assay [4], in assay [5] and in assay [6] was inactive. Moreover, the result in assay [7], in assay [8], in assay [9], in assay [10], in [11] and in assay [12] was inactive. The outcome in assay [13], in assay [14], in assay [15], in assay [16], in assay [17] and in assay [18] was inactive. Besides, the outcome in assay [19] and in [20] was inactive.

As a reminder, the AC50 is the concentration giving half of the maximal activity seen.
